These results are taken from PubChem BioAssay (NCI).

Among the test systems are EKVX NSCLC; SN12C renal; UO-31 renal; TK-10 renal; ACHN renal; CAKI-1 renal; A498 renal; CCRF-CEM leukemia; MOLT-4 leukemia; SR leukemia; RPMI-8226 leukemia; OVCAR-8 ovarian; OVCAR-5 ovarian; OVCAR-4 ovarian; SK-OV-3 ovarian; IGROV1 ovarian; OVCAR-3 ovarian; NCI/ADR-RES ovarian; SK-MEL-2 melanoma; HS 578T breast.
What all share (test): NCI-60 one-dose screen, 48 h (100 = growth as untreated, 0 = no growth, -100 = all killed)
Conditions in all cases: 10 µM unless noted

SMILES strings stand for the structures. About 83,000 compounds went through this panel and 20% of them were active in at least one assay; those are over-represented in the sample as a whole.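 The test compound was applied at a single concentration to cells in 96-well plates for 48 hours, and percent growth was recorded.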 Values without a mark were called inactive. Active and inactive are the calls of the source. How the source made its calls: active means growth percent below 10; inactive means the rest.

As to `COc1ccc(-c2cc(-c3cc(OC)ccc3O)[nH]c(=O)c2C#N)cc1`, the growth in the experiment on EKVX NSCLC is 96%; with SN12C renal it was 66.3%; with UO-31 renal it was 44.1%; with TK-10 renal, 76.1%; in the experiment on ACHN renal, 81%; with CAKI-1 renal, 77.6%. Further, the growth is 37.5% in the experiment with A498 renal; 46.3% in the experiment with CCRF-CEM leukemia; 32% in the experiment with MOLT-4 leukemia; 10.1% in the experiment with SR leukemia; 56.4% in the experiment with RPMI-8226 leukemia; 64.3% in the experiment with OVCAR-8 ovarian. Moreover, the growth with OVCAR-5 ovarian is 119%; in the experiment on OVCAR-4 ovarian, 80.5%; with SK-OV-3 ovarian, 63.5%; in the experiment on IGROV1 ovarian, 71.6%; in the experiment with OVCAR-3 ovarian it was 27.5%; in the experiment on NCI/ADR-RES ovarian, 52.7%.
In the case of `Clc1ccc2[nH]c3c(NCCCN4CCOCC4)ncnc3c2c1`, the growth in the experiment with SK-MEL-2 melanoma was 94.5%; in the experiment on UO-31 renal it was 57.2%; in the experiment on TK-10 renal, 78.3%; in the experiment on ACHN renal, 45.1%; with CAKI-1 renal, 75.9%; in the experiment with A498 renal it was 58.4%. Also, the growth was 53.5% in the experiment with MOLT-4 leukemia; -24.2% (active) with SR leukemia; 52.6% in the experiment on RPMI-8226 leukemia; 66.5% in the experiment with OVCAR-8 ovarian; 90.8% in the experiment on OVCAR-5 ovarian; 77.5% in the experiment on OVCAR-4 ovarian. For the same compound, the growth was 81.5% in the experiment with SK-OV-3 ovarian, 63.1% with IGROV1 ovarian, 85.3% in the experiment with OVCAR-3 ovarian and 65.9% with NCI/ADR-RES ovarian.
Turning to `NC(N)=N/N=C(/c1ccccc1)c1ccc(N)cc1`, the growth was 112% in the experiment on SK-MEL-2 melanoma; 96.2% in the experiment on SN12C renal; 135% in the experiment with TK-10 renal; 107% with ACHN renal; -0.33% (active) in the experiment on CAKI-1 renal; 125% in the experiment on A498 renal. Moreover, the growth is 124% with CCRF-CEM leukemia; 107% in the experiment on MOLT-4 leukemia; 150% in the experiment on RPMI-8226 leukemia; 103% in the experiment on OVCAR-5 ovarian; 132% with OVCAR-4 ovarian; 99.3% with SK-OV-3 ovarian. Also, the growth is 127% in the experiment on IGROV1 ovarian, 112% in the experiment with OVCAR-3 ovarian, 150% in the experiment on HS 578T breast and 106% in the experiment with NCI/ADR-RES ovarian.
`O=[N+]([O-])c1ccc(-c2cc3c(Nc4ccc(Sc5nc6ccccc6s5)c(Cl)c4)ncnc3s2)cc1`: the growth is 46.7% in the experiment on SK-MEL-2 melanoma; 43.4% in the experiment with UO-31 renal; 48.2% in the experiment on TK-10 renal; -0.884% (active) with A498 renal; 34.6% in the experiment with CCRF-CEM leukemia; 23.7% with MOLT-4 leukemia. The growth in the experiment with SR leukemia was 38.7%; with OVCAR-8 ovarian it was 23.5%; with OVCAR-5 ovarian, 49.9%; with OVCAR-4 ovarian it was 35.2%; in the experiment on SK-OV-3 ovarian, 37.1%; with IGROV1 ovarian, 43.8%. The growth in the experiment on OVCAR-3 ovarian was 14.7%; with HS 578T breast it was 87.8%; with NCI/ADR-RES ovarian, 60.3%.
For `CCNCCNc1cc(-c2ccc(C(F)(F)F)cc2)c(C#N)c2nc3cc(Cl)c(Cl)cc3n12`, the growth with EKVX NSCLC is -94.2% (active); in the experiment on SN12C renal it was -70.9% (active); in the experiment on UO-31 renal it was -92.5% (active); in the experiment with TK-10 renal, -94.7% (active); in the experiment with ACHN renal, -100% (active); with CAKI-1 renal, -91.5% (active). The growth in the experiment on A498 renal was -40.5% (active); with CCRF-CEM leukemia, -48.4% (active); with MOLT-4 leukemia, -56.8% (active); in the experiment with SR leukemia it was -49.2% (active); in the experiment with RPMI-8226 leukemia, -41.6% (active); in the experiment with OVCAR-8 ovarian, -64.1% (active). The growth in the experiment with OVCAR-5 ovarian is -92.3% (active); with OVCAR-4 ovarian it was -81.9% (active); in the experiment with SK-OV-3 ovarian it was 67.6%; in the experiment on IGROV1 ovarian, -77.8% (active); in the experiment with OVCAR-3 ovarian it was -88.4% (active); in the experiment on HS 578T breast, -53.2% (active). Further, the growth with NCI/ADR-RES ovarian was -79.2% (active).
For the compound `CC(C)c1ccc(C(=O)OC(=O)c2ccc(C(C)C)cc2)cc1`, the growth in the experiment on SK-MEL-2 melanoma was 92.4%; in the experiment with SN12C renal it was 98.7%; in the experiment on UO-31 renal it was 83.9%; in the experiment with TK-10 renal, 98.2%; with CAKI-1 renal, 67.7%; in the experiment on A498 renal, 92.1%. Also, the growth in the experiment on CCRF-CEM leukemia was 66.8%; in the experiment on MOLT-4 leukemia, 66.2%; with SR leukemia, 60.2%; with RPMI-8226 leukemia it was 82.9%; with OVCAR-8 ovarian, 100%; in the experiment on OVCAR-5 ovarian it was 89.2%. Besides, the growth with OVCAR-4 ovarian was 105%; in the experiment with SK-OV-3 ovarian, 110%; in the experiment with HS 578T breast, 104%; in the experiment on NCI/ADR-RES ovarian, 95.4%.
For the compound `CN(C)c1ccc2cc(-c3ccccc3F)c(N)nc2c1`, the growth is 31.1% in the experiment on EKVX NSCLC; 54.9% with SN12C renal; 34% with UO-31 renal; 34.6% with TK-10 renal; 41.2% in the experiment with ACHN renal; 37.5% in the experiment on CAKI-1 renal. The growth in the experiment on A498 renal was -7.09% (active); in the experiment on CCRF-CEM leukemia, 45.7%; in the experiment with MOLT-4 leukemia, 35.1%; with SR leukemia, 6.09% (active); in the experiment with RPMI-8226 leukemia it was 25.2%; in the experiment with OVCAR-8 ovarian it was 22.6%. Moreover, the growth in the experiment on OVCAR-5 ovarian is 68.7%; in the experiment on OVCAR-4 ovarian, 32.8%; in the experiment on SK-OV-3 ovarian, 28.9%; in the experiment with IGROV1 ovarian it was 40.9%; in the experiment on OVCAR-3 ovarian, 3.93% (active); with HS 578T breast it was 28.9%. The growth with NCI/ADR-RES ovarian is 1.98% (active).
For the compound `Nc1c(C(=O)Nc2ccccc2)sc2nc3c(cc12)CCCCCC3`, the growth in the experiment with SK-MEL-2 melanoma was 9.7% (active); in the experiment on UO-31 renal it was 16.6%; in the experiment on TK-10 renal it was 36.3%; in the experiment with ACHN renal, 26.5%; with CAKI-1 renal, 42%; in the experiment with A498 renal, -0.375% (active). Also, the growth in the experiment on CCRF-CEM leukemia was 6.81% (active); in the experiment with MOLT-4 leukemia it was 18.3%; with SR leukemia it was 12.6%; in the experiment on OVCAR-8 ovarian, 16.4%; in the experiment on OVCAR-5 ovarian, 15.3%; with SK-OV-3 ovarian, -4.37% (active). The growth with IGROV1 ovarian was 15.3%; in the experiment with OVCAR-3 ovarian it was -34.8% (active); with HS 578T breast it was 22.8%; in the experiment on NCI/ADR-RES ovarian, 1.41% (active).
As for `CNC(=O)c1cc(Oc2ccc3nc(Nc4cc(Cl)cc(Cl)c4)ccc3c2)ccn1`, the growth with EKVX NSCLC was 53.1%; with SN12C renal, 78.9%; in the experiment on UO-31 renal it was 58.9%; with TK-10 renal it was 74.3%; in the experiment with ACHN renal, 62.6%; with CAKI-1 renal, 84.1%. Besides, the growth is 35.2% in the experiment with A498 renal; 81.1% in the experiment with CCRF-CEM leukemia; 33.7% with MOLT-4 leukemia; 6.56% (active) in the experiment with SR leukemia; 57.6% with RPMI-8226 leukemia; 67.9% in the experiment on OVCAR-8 ovarian. Further, the growth in the experiment with OVCAR-5 ovarian is 104%; with OVCAR-4 ovarian, 57.2%; in the experiment with SK-OV-3 ovarian, 86.2%; in the experiment with IGROV1 ovarian, 79.6%; in the experiment with OVCAR-3 ovarian it was 57.8%; in the experiment with HS 578T breast it was 64.5%. The growth in the experiment with NCI/ADR-RES ovarian is 35.6%.
